Pf growth 96h = P. falciparum growth inhibition at 96 hours; hit rate 6.9% among 320,000; P. falciparum luciferase reporter growth, 96 h; Potency, µM (series often up to 28.7 µM), inactives show at the top dose activity change, negative = inhibition, usual class: inhibitors; active = well fitted inhibition curve with a large enough effect; inconclusive = small, poorly fitted or top-dose-only effect, or another doubt; inactive = no such curve, though single readings can be large or run the other way; also: potency is read from the fitted curve at half-maximal effect; % is scaled to controls: 0 for no effect and ±100 for the full control effect
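Two-generation exposure (96 h) targets delayed-death phenotype. Reporter parasites carrying integrated firefly luciferase, in red cells at 2% hematocrit and 0.05% parasitemia final, kept at 37 C, 5% CO2; luminescence loss indicates inhibition.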
CHX counter = counter-screen hit for Shiga toxin inhibitors, cycloheximide | hit rate 12% among 300,000 | cell reporter, cycloheximide protein synthesis inhibition counterscreen | AID 2314 | max response, %; in the data active = max response mostly above about 13%, no sharp cut-off; inactive = mostly below about 14%; also: read at 38.3 µM for the half of the compounds with a filed dose; 0% is about no effect
Pf growth 48h = inhibits P. falciparum growth in the first generation, 48 h. P. falciparum luciferase growth in erythrocytes, 48 h. Potency, µM (titrated, usually from 28.7 µM), without a hit: at the top dose activity change, negative = inhibition, usual class: inhibitors. hit rate 5.9% among 310,000. AID 504832; active = well fitted inhibition curve with a large enough effect; inconclusive = small, poorly fitted or top-dose-only effect, or another doubt; inactive = no such curve, though single readings can be large or run the other way; also: potency is read from the fitted curve at half-maximal effect; % is scaled to controls: 0 for no effect and ±100 for the full control effect
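Luminescence readout; reporter = integrated firefly luciferase in P. falciparum. RBC culture at 2% hematocrit, 0.1% parasitemia final, 37 C/5% CO2; decreased signal taken as growth inhibition.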
Shiga inhibitor = blocks Shiga toxin action in Vero cells | Vero cells, Shiga toxin protein synthesis inhibition reporter | inhibition, % at 38.7 µM | hit rate 9.2% among 290,000 | AID 2315; in the data active = inhibition mostly above about 28%, no sharp cut-off; inactive = mostly below about 43%; also: 0% is about no effect
NS1 inh = blocks influenza NS1 protein function; Potency, µM (titrated, usually from 46.1 µM), without a hit: at the highest dose activity, positive = more growth; hit rate 0.4% among 270,000; AID 2326; also: potency is read from the fitted curve at half-maximal effect; actives are rising curves; nearly all actives have a fitted effect of over 50% in size
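S. cerevisiae expressing influenza A NS1, grown in glucose, washed, then diluted 1:100 into pH 6.0 -URA galactose medium with 23 nl compound. Growth recovery read as OD600; NS1-free strain serves as control.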
SARS PLpro yeast = blocks SARS-CoV papain-like protease in a yeast assay; S. cerevisiae expressing SARS-CoV PLpro, growth rescue; Potency, µM (doses to about 32.9 µM), for inactives: at the top dose activity, positive = growth rescue, most hits filed as activators; hit rate 0.19% among 330,000; AID 485353; also: potency is read from the fitted curve at half-maximal effect; 0% is about no effect; nearly all actives have a fitted effect of over 55% in size
Active calls of the source: *; ? = inconclusive; · = no result shown; [ ] = dose if it differs, or a comment. The list is not random: actives were taken first. Their share in the collection is about 21%. Unless noted, calls follow the shape of the full dose curve.

SMILES | Pf growth 96h | CHX counter | Pf growth 48h | Shiga inhibitor | NS1 inh | SARS PLpro yeast
O=C(COc1ccc(Cl)cc1)OCC(=O)N1CCCc2ccccc21 | 23% | -3 | 6% | 10 | -39% | 2%
Cc1ccc(C)c(S(=O)(=O)N2CCN(C(=O)[C@@H]3CCCN3C(=O)c3cccs3)CC2)c1 | -1% | · | ? | · | · | 1%
CCOC(=O)C(Nc1ccc2ccccc2c1)C(=O)OCC | ? | 74* | ? | 80* | · | -62%
Cc1snc(SCc2ccc(Cl)cc2)c1C#N | 9% | 11* | 1%[0.00184 µM] | 46 | -5% | -5%
CCc1ccc(NC(=O)c2ccc3c(=O)n4c(nc3c2)CCCCC4)cc1 | -21% | 37* | ? | 47* | -1% | 5%
O=S(=O)(Nc1cccc(-c2nc3cccnc3s2)c1)c1cccs1 | 45% | 18* | 40% | 50* | 3% | 0%
NNC(=O)CN1C(c2ccc(Cl)cc2)=Nc2ccc(Br)cc2C1c1ccccc1 (stereo not drawn) | 34% | -3 | 8.3µM* | -16 | 18% | -5%
Cc1c(C(=O)NCc2ccccn2)oc2ccccc12 | 13%[5.75 µM] | 32* | 69% | 39* | -3% | -1%
CN(CC(=O)Nc1ccccc1Cl)C(=O)CSc1nnc(-c2ccco2)n1C | ? | · | -27% | · | · | 5%
O=C(NCCc1ccccn1)c1cc2ccccc2o1 | 7% | 49* | 27% | 84* | 0% | 5%
CNc1c(NS(=O)(=O)c2cc(Cl)ccc2OC)c(=O)oc2ccccc12 | -19% | 4 | -2% | 3 | 1% | 9%
CCCc1cc2c(OC(=O)CC)c(-c3ccc(C(=O)OCC)o3)c(=O)oc2cc1OC | -9% | -4 | -13% | 17 | -2% | -5%
CCn1c(Cc2cccn2C)nnc1SCC(=O)c1ccc(C)cc1 | 15µM* | 35* | 13µM* | 129* | -4% | -7%
Cc1ccc(/C(N)=N/OC(=O)N2CCOCC2)cc1 | 1µM* | 22* | ? | 16 | -6% | -8%
COc1ccccc1CN1CC(C(=O)N2CCCCO2)CCC1=O (stereo not drawn) | 36% | 31* | -14% | 71* | -1% | 0%
CN1CCN(NC(=O)COc2cccc(C(F)(F)F)c2)CC1 | ? | -3 | 4% | -2 | 7% | -11%
Cc1cccn2c(=O)c3cc(S(=O)(=O)c4ccc(F)cc4)c(=N)n(Cc4ccco4)c3nc12 | 15µM* | -5 | 10µM* | -4 | 9% | 0%
N#Cc1ccc(Oc2ccc(/C=N/O)cn2)cc1 | -3% | 7 | 20% | 25 | 8% | 0%
COc1ccccc1CNc1ccc([N+](=O)[O-])cc1C | -22% | 0 | -22% | -16 | 1% | -4%
O=C(COC(=O)/C=C/c1ccco1)Nc1cc(S(=O)(=O)N2CCOCC2)ccc1Cl | · | · | · | · | · | -4%
c1ccc(SCCN2CCN(c3ccccc3)CC2)cc1 | -13% | 13* | 29% | 45 | -9% | -1%
CSc1ccc(/C=C(/NC(=O)c2ccco2)C(=O)N2CCCCCC2)cc1 | 55% | -1 | -15% | -3 | -11% | 18%
Cc1ccc(C(=O)Nc2cc3c(oc2=O)CCCC3=O)cc1 | 226% | 45* | 102% | 75* | -17% | 3%
Cc1cccc(C(=O)N2CCN(S(=O)(=O)N3CCCCCC3)CC2)c1 | 45% | -6 | 28% | -5 | -1% | 1%
CC(C)N(Cc1nc(-c2ccc(Cl)cc2)no1)Cc1nccn1C | ? | 10 | ? | 6 | 2% | -1%
COc1ccc(Oc2cnn(-c3ccccc3)c(=O)c2Br)cc1 | 0% | 5 | -14% | 9 | -3% | -1%
CN1CCN(C(=O)c2cc(-c3ccco3)on2)CC1 | 8% | 15* | 68% | 36 | 2% | 5%
COc1ccc(CNC(=O)c2cc3ccccc3o2)cc1OC | 13µM* | 9 | -8% | · | -5% | -10%

Compound activity deposited in PubChem by National Center for Advancing Translational Sciences (NCATS).
